Laboratory results published in PubChem BioAssay (Tox21).
Results filed as inconclusive are left out. Calls of active or inactive are those of the source. Unless noted, calls come from the whole dose curve; as a rule, active = well fitted curve in the direction sought with a large enough effect in the repeat runs; inconclusive = weak or mixed curves; inactive = no such curve, though single readings can be large; an effect the other way counts as inactive or inconclusive.

What was measured:
[1] = qHTS assay to identify aromatase inhibitors - cell viability counter screen (AID 743084);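 note: cells stimulated with testosterone during compound exposure; nearly all actives have a fitted effect of over 55% in size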
[2] = target: Aryl hydrocarbon receptor (Homo sapiens) (UniProt P35869); assay: qHTS assay to identify small molecule that activate the aryl hydrocarbon receptor (AhR) signaling pathway (AID 743085); note: nearly all actives have a fitted effect of over 15% in size; note: potency is the fitted concentration of half-maximal effect;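 for activation: HG2L7.5c1 human HepG2 liver cells with stably integrated DRE-driven firefly reporter; series mostly up to about 70 µM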
Outline: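 Cell line HG2L7.5c1 (human hepatoma, 20× DRE-luc). Plated, 5 h 37C, compound/DMSO added, 24 h 37C. CellTiter-Fluor 30 min 37C → fluorescence; then ONE-Glo 30 min RT → luminescence.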

[3] = qHTS assay to identify small molecule that activate the aryl hydrocarbon receptor (AhR) signaling pathway - cell viability counter screen (AID 743086);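 note: HepG2 liver cells carrying the AhR DRE luciferase reporter; series mostly up to about 70 µM; nearly all actives have a fitted effect of over 45% in size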
Outline: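 HepG2-AhR-luc (HG2L7.5c1) cells, 4000/well, treated 24 h at 37 C with compound; viability measured as CellTiter-Fluor fluorescence after 30 min in the same wells as the luciferase read.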

[4] = target: Peroxisome proliferator-activated receptor gamma (Homo sapiens) (UniProt P37231); assay: qHTS assay to identify small molecule agonists of the peroxisome proliferator-activated receptor gamma (PPARg) signaling pathway (AID 743094; active = well fitted activation curve with a large enough effect in the signal ratio in the repeat runs, not every such curve was filed as active; the % refers to the signal ratio)
Outline: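 Cells from the PPARg UAS-bla HEK293H line are plated and incubated 5 h at 37C. Compounds in DMSO are pinned in and left 17 h at 37C. LiveBLAzer B/G substrate is then added for 1 h at room temperature before fluorescence is measured.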

[5] = target: Peroxisome proliferator-activated receptor gamma (Homo sapiens) (UniProt P37231); assay: qHTS assay to identify small molecule antagonists of the peroxisome proliferator-activated receptor gamma (PPARg) signaling pathway (AID 743191; calls by dose curve; note: series mostly up to about 63 µM; nearly all actives have a fitted effect of over 30% in size)
Outline: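 GeneBLAzer PPARg UAS-bla HEK293H cells, 5 h post-plating, exposed to compounds 17 h at 37C. LiveBLAzer B/G FRET substrate added for 1 h at room temperature; beta-lactamase reporter read by fluorescence intensity.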

[6] = qHTS assay to identify small molecule antagonists of the peroxisome proliferator-activated receptor gamma (PPARg) signaling pathway - cell viability counter screen (AID 743194); note: nearly all actives have a fitted effect of over 55% in size
Outline: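 Cytotoxicity counter screen in PPARg-bla HEK293H cells, same wells as reporter assay. Compounds plus 50 nM rosiglitazone (final) for 17 h at 37 C, then viability read by CellTiter-Glo luminescence.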

[7] = qHTS assay for small molecule agonists of the antioxidant response element (ARE) signaling pathway (AID 743202; active = well fitted activation curve with a large enough effect in the signal ratio in the repeat runs, not every such curve was filed as active; the % refers to the signal ratio)
Outline: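 HepG2 ARE-bla cells; 16 h treatment at 37 C; FRET-based beta-lactamase fluorescence read after 2 h substrate incubation at room temperature.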

[8] = qHTS assay for small molecule agonists of the antioxidant response element (ARE) signaling pathway - cell viability counter screen (AID 743203; calls by dose curve; note: nearly all actives have a fitted effect of over 55% in size)
Outline: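 Cytotoxicity was tested in parallel with the ARE reporter screen. ARE-bla HepG2 cells were exposed to compounds for 16 hrs, and viability was taken from CellTiter-Glo luminescence.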

[9] = qHTS assay for small molecule activators of the heat shock response signaling pathway - cell viability counter screen (AID 743209); note: nearly all actives have a fitted effect of over 50% in size
Outline: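 Cytotoxicity counter screen run in parallel with the HSE beta-lactamase reporter, using the same wells. HeLa HSE-bla cells received compound for 5 h at 37 C; ATP-based CellTiter-Glo luminescence was measured after 30 min at room temperature.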

[10] = qHTS assay for small molecule activators of the heat shock response signaling pathway (AID 743210; active = well fitted activation curve with a large enough effect in the signal ratio in the repeat runs, with a control signal flat, not every such curve was filed as active; the % refers to the signal ratio;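 note: HeLa cells with beta-lactamase reporter driven by heat shock elements; series mostly up to about 63 µM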)
Outline: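 Following overnight attachment, HSE-bla HeLa cells received test compounds for 5 h at 37 C; beta-lactamase activity was then detected via FRET substrate fluorescence.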

[11] = qHTS assay to identify small molecule agonists of the peroxisome proliferator-activated receptor delta (PPARd) signaling pathway - cell viability counter screen (AID 743211); note: nearly all actives have a fitted effect of over 55% in size
Outline: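 HEK293H PPARd-bla, 3000 cells/well; 5 h preincubation 37C/5% CO2; cpd in DMSO, 17 h 37C; B/G FRET substrate 2 h RT; CellTiter-Glo 30 min RT, luminescence.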

[12] = target: Peroxisome proliferator-activated receptor delta (Homo sapiens) (UniProt Q03181); assay: qHTS assay to identify small molecule agonists of the peroxisome proliferator-activated receptor delta (PPARd) signaling pathway (AID 743212; calls by dose curve)
Outline: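 Tox21 library screened in GeneBLAzer PPARd UAS-bla HEK293H cells. After compound treatment at 37 C, a FRET-based beta-lactamase substrate was applied for 2 h and fluorescence recorded.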

[13] = qHTS assay to identify small molecule agonists of the farnesoid-X-receptor (FXR) signaling pathway - cell viability counter screen (AID 743218); note: nearly all actives have a fitted effect of over 45% in size
Outline: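 Cells were seeded, left 5 h at 37 C and 5% CO2, then dosed with compound in DMSO for 16 h. After the beta-lactamase FRET read, CellTiter-Glo was added and luminescence measured 30 min later.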

[14] = qHTS assay to identify small molecule antagonists of the farnesoid-X-receptor (FXR) signaling pathway - cell viability counter screen (AID 743221; active = well fitted cell-killing curve with a large enough effect in the repeat runs, not every such curve was filed as active; note: nearly all actives have a fitted effect of over 50% in size)
Outline: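 Luminescence from CellTiter-Glo measures cytotoxicity in GeneBLAzer FXR-UAS-bla HEK 293T cells. Cells were exposed to compounds with 50 uM chenodeoxycholic acid (final) for 16 h at 37 C, in wells also used for the reporter readout.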

[15] = qHTS assay to identify small molecule antagonists of the peroxisome proliferator-activated receptor delta (PPARd) signaling pathway - cell viability counter screen (AID 743213); note: nearly all actives have a fitted effect of over 50% in size
Outline: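 Same-well viability: cells pre-incubated 5 h, dosed with compound plus 300 nM L165041, kept 17 h at 37 C, FRET substrate 2 h RT, then CellTiter-Glo 30 min RT and luminescence.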

[16] = target: Peroxisome proliferator-activated receptor delta (Homo sapiens) (UniProt Q03181); assay: qHTS assay to identify small molecule antagonists of the peroxisome proliferator-activated receptor delta (PPARd) signaling pathway (AID 743215; active = well fitted inhibition curve with a large enough effect in the signal ratio in the repeat runs, not every such curve was filed as active; the % refers to the signal ratio;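 note: cells stimulated with agonist L165041 at 300 nM final during compound exposure; series mostly up to about 62 µM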)
Outline: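 Cells: HEK293H with a UAS-driven beta-lactamase reporter responsive to PPARd. Compounds were co-added with L165041 (300 nM, final) and incubated 17 h at 37 C before a 2 h room-temperature FRET substrate step and fluorescence reading.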

[17] = target: Vitamin D3 receptor (Homo sapiens) (UniProt P11473); assay: qHTS assay to identify small molecule agonists of the vitamin D receptor (VDR) signaling pathway (AID 743222; calls by dose curve)
Outline: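 Cells carrying a VDR-driven beta-lactamase reporter are seeded at 2,000 per well and rested 4 h. Compounds in DMSO are added for 16 h at 37C, and FRET substrate fluorescence is measured after 2 h at room temperature.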

[18] = target: Vitamin D3 receptor (Homo sapiens) (UniProt P11473); assay: qHTS assay to identify small molecule antagonists of the vitamin D receptor (VDR) signaling pathway (AID 743223; active = well fitted inhibition curve with a large enough effect in the signal ratio in the repeat runs, not every such curve was filed as active; the % refers to the signal ratio)
Outline: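 Antagonist mode uses 1alpha,25-dihydroxyvitamin D3 at 3 nM final as stimulus. VDR-bla cells receive compounds in DMSO, incubate 16 h at 37C, then a beta-lactamase FRET substrate for 2 h at room temperature before fluorescence measurement.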

[19] = target: Bile acid receptor (Homo sapiens) (UniProt Q96RI1); assay: qHTS assay to identify small molecule antagonists of the farnesoid-X-receptor (FXR) signaling pathway (AID 743217; active = well fitted inhibition curve with a large enough effect in the signal ratio in the repeat runs, not every such curve was filed as active; the % refers to the signal ratio)
Outline: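 Cells carrying a UAS-driven beta-lactamase reporter (GeneBLAzer FXR-UAS-bla HEK 293T) were plated and rested 5 h at 37 °C. Compounds in DMSO were added alongside chenodeoxycholic acid agonist at 50 uM final and left 16 h at 37 °C before FRET substrate readout.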

[20] = target: Bile acid receptor (Homo sapiens) (UniProt Q96RI1); assay: qHTS assay to identify small molecule agonists of the farnesoid-X-receptor (FXR) signaling pathway (AID 743220; active = well fitted activation curve with a large enough effect in the signal ratio in the repeat runs, not every such curve was filed as active; the % refers to the signal ratio)
Outline: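 FXR-UAS-bla HEK 293T cells carrying a UAS-driven beta-lactamase reporter were plated for 5 h at 37C/5% CO2, then exposed to DMSO-dissolved Tox21 10K compounds for 16 h at 37C. A LiveBLAzer B/G FRET substrate was loaded for 2 h at room temperature before fluorescence reading.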
% is set by controls: 0 for no effect and ±100 for the full control effect.

Peroxisome proliferator-activated receptor gamma (Homo sapiens), sequence (P37231 whole entry, looked up): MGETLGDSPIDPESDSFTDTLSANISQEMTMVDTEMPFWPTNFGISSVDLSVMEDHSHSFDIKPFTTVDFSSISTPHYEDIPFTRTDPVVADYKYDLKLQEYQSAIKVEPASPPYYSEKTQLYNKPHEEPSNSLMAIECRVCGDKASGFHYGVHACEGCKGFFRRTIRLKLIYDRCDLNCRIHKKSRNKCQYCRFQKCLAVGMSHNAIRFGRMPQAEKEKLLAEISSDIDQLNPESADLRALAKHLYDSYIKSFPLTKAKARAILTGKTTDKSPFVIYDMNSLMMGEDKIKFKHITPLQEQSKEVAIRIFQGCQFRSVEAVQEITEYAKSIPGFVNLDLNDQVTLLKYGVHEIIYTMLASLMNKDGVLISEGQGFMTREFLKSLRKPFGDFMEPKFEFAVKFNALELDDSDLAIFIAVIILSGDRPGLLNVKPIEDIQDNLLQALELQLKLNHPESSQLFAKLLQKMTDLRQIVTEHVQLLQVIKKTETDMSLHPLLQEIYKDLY
Bile acid receptor (Homo sapiens), sequence (Q96RI1 whole entry, looked up): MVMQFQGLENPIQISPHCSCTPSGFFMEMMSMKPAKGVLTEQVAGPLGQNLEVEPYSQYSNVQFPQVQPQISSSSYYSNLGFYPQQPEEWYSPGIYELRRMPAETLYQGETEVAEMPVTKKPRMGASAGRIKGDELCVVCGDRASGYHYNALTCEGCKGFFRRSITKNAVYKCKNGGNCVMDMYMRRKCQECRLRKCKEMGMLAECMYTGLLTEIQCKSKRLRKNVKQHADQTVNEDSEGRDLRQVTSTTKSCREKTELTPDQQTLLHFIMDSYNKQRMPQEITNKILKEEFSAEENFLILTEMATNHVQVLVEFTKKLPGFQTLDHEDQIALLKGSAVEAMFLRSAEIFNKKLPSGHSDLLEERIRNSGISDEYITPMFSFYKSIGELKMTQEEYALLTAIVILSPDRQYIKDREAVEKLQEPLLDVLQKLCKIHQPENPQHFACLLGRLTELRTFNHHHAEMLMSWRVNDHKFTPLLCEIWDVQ
Peroxisome proliferator-activated receptor delta (Homo sapiens), sequence (Q03181 whole entry, looked up): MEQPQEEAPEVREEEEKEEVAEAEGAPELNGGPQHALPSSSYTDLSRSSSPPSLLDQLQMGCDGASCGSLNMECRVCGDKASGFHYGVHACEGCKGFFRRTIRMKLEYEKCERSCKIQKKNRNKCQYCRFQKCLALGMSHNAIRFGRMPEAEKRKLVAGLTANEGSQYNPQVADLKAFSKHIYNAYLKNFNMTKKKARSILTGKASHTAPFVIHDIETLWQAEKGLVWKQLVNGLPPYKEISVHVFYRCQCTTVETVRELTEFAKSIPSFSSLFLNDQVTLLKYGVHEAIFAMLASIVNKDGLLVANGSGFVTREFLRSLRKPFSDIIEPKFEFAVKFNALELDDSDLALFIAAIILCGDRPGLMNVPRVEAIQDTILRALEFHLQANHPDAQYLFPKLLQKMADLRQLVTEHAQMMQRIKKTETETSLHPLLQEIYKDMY
Aryl hydrocarbon receptor (Homo sapiens), sequence (P35869 whole entry, looked up): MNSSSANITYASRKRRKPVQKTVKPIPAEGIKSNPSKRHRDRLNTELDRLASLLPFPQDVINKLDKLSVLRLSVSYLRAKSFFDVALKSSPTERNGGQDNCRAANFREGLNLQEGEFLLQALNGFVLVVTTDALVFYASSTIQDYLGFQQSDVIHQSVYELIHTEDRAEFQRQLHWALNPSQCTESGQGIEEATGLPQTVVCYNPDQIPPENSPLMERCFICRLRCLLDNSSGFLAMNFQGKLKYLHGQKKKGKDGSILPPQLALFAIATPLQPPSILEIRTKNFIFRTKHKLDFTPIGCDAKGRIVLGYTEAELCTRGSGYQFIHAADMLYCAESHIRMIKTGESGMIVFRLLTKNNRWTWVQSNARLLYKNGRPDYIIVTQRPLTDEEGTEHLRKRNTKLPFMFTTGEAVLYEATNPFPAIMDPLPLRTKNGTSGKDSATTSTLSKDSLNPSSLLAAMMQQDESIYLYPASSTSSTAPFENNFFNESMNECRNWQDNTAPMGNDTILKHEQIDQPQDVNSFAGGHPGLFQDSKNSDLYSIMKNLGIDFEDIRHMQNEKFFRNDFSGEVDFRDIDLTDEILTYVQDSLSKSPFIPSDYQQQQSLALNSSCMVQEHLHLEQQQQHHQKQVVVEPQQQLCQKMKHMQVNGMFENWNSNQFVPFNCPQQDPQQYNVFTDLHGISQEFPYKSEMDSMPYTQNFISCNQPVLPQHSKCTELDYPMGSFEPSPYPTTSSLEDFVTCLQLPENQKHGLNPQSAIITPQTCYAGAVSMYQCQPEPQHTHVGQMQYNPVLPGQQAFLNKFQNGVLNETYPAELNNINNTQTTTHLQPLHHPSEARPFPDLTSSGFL
Vitamin D3 receptor (Homo sapiens), sequence (P11473 whole entry, looked up): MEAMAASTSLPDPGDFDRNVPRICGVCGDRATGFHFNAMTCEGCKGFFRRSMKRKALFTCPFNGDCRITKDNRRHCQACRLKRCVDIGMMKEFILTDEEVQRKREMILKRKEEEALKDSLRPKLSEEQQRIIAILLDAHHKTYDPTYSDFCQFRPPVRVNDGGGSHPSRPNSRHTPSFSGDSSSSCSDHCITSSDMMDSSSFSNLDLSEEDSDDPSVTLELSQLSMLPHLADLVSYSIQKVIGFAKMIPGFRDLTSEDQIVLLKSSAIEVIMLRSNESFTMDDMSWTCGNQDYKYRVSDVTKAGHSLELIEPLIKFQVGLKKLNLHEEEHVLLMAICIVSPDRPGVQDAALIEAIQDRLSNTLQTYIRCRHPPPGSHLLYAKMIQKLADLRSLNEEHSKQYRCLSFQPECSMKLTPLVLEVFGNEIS

CN(C)CCN(C)CCN(C)C
inactive: Potency [1] | Potency [2] | Potency [3] | Potency [4] | Potency [5] | outcome [6] | Potency [7] | outcome [8] | outcome [9] | outcome [10] | outcome [11] | outcome [12] | outcome [13] | outcome [14]

O=C(c1ccccc1)C1(O)CCCCC1
inactive: Potency [1] | Potency [2] | Potency [3] | Potency [4] | Potency [5] | outcome [6] | outcome [8] | outcome [9] | outcome [10] | outcome [11] | outcome [12] | outcome [15] | outcome [16] | outcome [13] | outcome [17] | outcome [18]

N[C@@H](CCC(=O)O)C(=O)O
inactive: Potency [1] | Potency [2] | Potency [3] | Potency [4] | Potency [5] | outcome [6] | Potency [7] | outcome [8] | outcome [11] | outcome [12] | outcome [15] | outcome [16] | outcome [13] | outcome [14] | outcome [17] | outcome [18]

CCCCN(CCC(=O)OCC)C(C)=O
inactive: Potency [1] | Potency [2] | Potency [3] | Potency [4] | Potency [5] | outcome [6] | Potency [7] | outcome [8] | outcome [9] | outcome [10] | outcome [11] | outcome [12] | outcome [15] | outcome [13] | outcome [14] | outcome [17]

CCC1C(=O)OCC1Cc1cncn1C (stereo not given)
inactive: Potency [1] | Potency [2] | Potency [3] | Potency [4] | Potency [5] | outcome [6] | Potency [7] | outcome [9] | outcome [10] | outcome [11] | outcome [16] | outcome [13] | outcome [17] | outcome [18]

CC(=O)c1ccc2ccccc2c1
inactive: Potency [1] | Potency [2] | Potency [3] | Potency [4] | Potency [5] | outcome [6] | outcome [8] | outcome [9] | outcome [10] | outcome [11] | outcome [12] | outcome [15] | outcome [16] | outcome [19] | outcome [13] | outcome [20] | outcome [14] | outcome [17] | outcome [18]

[Ca+2]
inactive: Potency [1] | Potency [2] | Potency [3] | Potency [4] | Potency [5] | outcome [6] | outcome [8] | outcome [9] | outcome [10] | outcome [11] | outcome [12] | outcome [15] | outcome [16] | outcome [17] | outcome [18]

Nc1ccncc1N
inactive: Potency [1] | Potency [3] | Potency [4] | Potency [5] | outcome [6] | Potency [7] | outcome [8] | outcome [9] | outcome [10] | outcome [11] | outcome [12] | outcome [16] | outcome [19] | outcome [13] | outcome [20] | outcome [14] | outcome [17] | outcome [18]
active: Potency [2] 2660 nM

CC(C)(N)C#N
inactive: Potency [1] | Potency [2] | Potency [3] | Potency [4] | Potency [5] | outcome [6] | Potency [7] | outcome [8] | outcome [9] | outcome [10] | outcome [11] | outcome [12] | outcome [15] | outcome [16] | outcome [13] | outcome [14]

C[N+]1(C)[C@@H]2CC(OC(=O)[C@H](CO)c3ccccc3)C[C@H]1[C@@H]1O[C@@H]12 (stereo not given in full)
inactive: Potency [1] | Potency [2] | Potency [3] | Potency [4] | Potency [5] | outcome [6] | Potency [7] | outcome [8] | outcome [9] | outcome [10] | outcome [11] | outcome [15] | outcome [13] | outcome [14] | outcome [17] | outcome [18]

CCN[C@@H]1C[C@H](N)[C@@H](OC2OC(CN)=CCC2N)[C@H](O)[C@H]1O[C@H]1OC[C@](C)(O)[C@H](NC)[C@H]1O (stereo not given in full)
inactive: Potency [1] | Potency [2] | Potency [3] | Potency [4] | ratio activity, negative = inhibition [5] -0.0427% [at 0.55 µM] | activity change, negative = cytotoxicity [6] -4.19% [at 0.55 µM] | activation [7] -10.7% [at 0.756 µM] | viability change, negative = cytotoxic [8] -2.08% [at 0.756 µM] | activity change, negative = cytotoxicity [9] 9.84% [at 0.55 µM] | activation [10] -1.49% [at 0.55 µM] | activity change, negative = cytotoxicity [11] 7.95% [at 0.55 µM] | viability change, negative = cytotoxic [15] 8.69% [at 0.575 µM] | viability change, negative = cytotoxic [13] 10.1% [at 0.55 µM] | activation [17] 11.5% [at 0.554 µM] | activity change, negative = inhibition [18] 9.37% [at 0.628 µM]

CC(C)C1CCC(O)CC1 (stereo not given)
inactive: Potency [1] | Potency [2] | Potency [3] | Potency [4] | Potency [5] | outcome [6] | Potency [7] | outcome [9] | outcome [10] | outcome [11] | outcome [14] | outcome [17] | outcome [18]

C[C@H]1C[C@H]2[C@@H]3CCC4=CC(=O)C=C[C@]4(C)[C@H]3C(=O)C[C@]2(C)[C@@]1(O)C(=O)CO
inactive: Potency [1] | Potency [2] | Potency [3] | Potency [4] | Potency [5] | outcome [6] | Potency [7] | outcome [8] | outcome [9] | outcome [10] | outcome [11] | outcome [12] | outcome [13] | outcome [14] | outcome [17] | outcome [18]

CCCCCCCC1CCCC1=O (stereo not given)
inactive: Potency [1] | Potency [2] | Potency [3] | Potency [4] | Potency [5] | outcome [6] | Potency [7] | outcome [10] | outcome [11] | outcome [12] | outcome [16] | outcome [13]

CO[Si](C)(OC)c1ccccc1
inactive: Potency [1] | Potency [2] | Potency [3] | Potency [4] | Potency [5] | outcome [6] | Potency [7] | outcome [8] | outcome [9] | outcome [10] | outcome [11] | outcome [12] | outcome [15] | outcome [13] | outcome [17]

CCCc1ncc(C[n+]2ccccc2C)c(N)n1
inactive: Potency [1] | Potency [2] | Potency [3] | Potency [4] | Potency [5] | outcome [6] | Potency [7] | outcome [8] | outcome [9] | outcome [10] | outcome [11] | outcome [19] | outcome [13] | outcome [20] | outcome [14] | outcome [17] | outcome [18]

CC[N+](C)(CC)CCOC(=O)C1c2ccccc2Oc2ccccc21
inactive: Potency [1] | Potency [2] | Potency [3] | Potency [4] | Potency [5] | outcome [6] | Potency [7] | outcome [8] | outcome [11] | outcome [12] | outcome [15] | outcome [16] | outcome [13] | outcome [14] | outcome [17] | outcome [18]
